Screening results (PubChem)
Rows were chosen to be rich in hits. Some 12% of all compounds tested hit in one or more screens of this group.
G9a inh: qHTS Assay for Inhibitors of Histone Lysine Methyltransferase G9a; G9a H3K9 monomethylation, AlphaScreen, 2 h; Potency, µM (doses to about 102 µM), for the others: at the highest dose activity, negative = inhibition, most hits filed as inhibitors; 8.8% of 350,000 active; further: potency means the concentration at half of the fitted maximal effect; on the % scale 0 is the no-effect control and ±100 the full control effect; nearly all actives have a fitted effect of over 75% in size
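Using a bead-based AlphaScreen, monomethylated H3K9 product from 2 h room-temperature reactions (G9a 20 nM, peptide 500 nM, SAM 20 uM) was detected with 0.5 ug/mL rabbit anti-H3K9me1 antibody.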
PI5P4Ka inh: qHTS for Inhibitors of phosphatidylinositol 5-phosphate 4-kinase (PI5P4K). Phosphatidylinositol 5-phosphate 4-kinase type-2 alpha (Homo sapiens), P48426. PI5P4Kalpha enzyme, ADP-Glo luminescence, 60 min; active compounds read low. max response, %. 1.2% of 330,000 active. AID 652105, 2013; active means max response of -50% or lower; inconclusive means between -30% and -50%; inactive means -30% or higher; further: value at the top dose of about 77 µM; on the % scale 0 is the no-effect control and ±100 the full control effect
Target sequence (P48426 whole entry, looked up): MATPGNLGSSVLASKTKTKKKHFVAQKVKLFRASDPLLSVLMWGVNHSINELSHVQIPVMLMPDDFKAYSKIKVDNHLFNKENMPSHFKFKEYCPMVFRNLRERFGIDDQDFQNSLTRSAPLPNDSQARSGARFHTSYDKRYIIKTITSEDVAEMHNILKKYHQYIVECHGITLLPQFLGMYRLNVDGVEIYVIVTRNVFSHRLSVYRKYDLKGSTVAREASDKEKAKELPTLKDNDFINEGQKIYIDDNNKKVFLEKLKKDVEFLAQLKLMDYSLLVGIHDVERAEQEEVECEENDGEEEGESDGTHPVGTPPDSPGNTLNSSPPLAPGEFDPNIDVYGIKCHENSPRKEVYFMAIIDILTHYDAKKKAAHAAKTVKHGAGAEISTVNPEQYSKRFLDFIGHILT
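Compounds were pin-transferred onto PI5P4Kalpha and substrate in HEPES pH 7.4 buffer with EGTA, CHAPS and 5% DMSO. ATP (5 microM final) started the reaction, which ran 60 minutes at room temperature before ADP-Glo detection.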
BAZ2B block: qHTS Assay for Inhibitors of BAZ2B; 4.4% of 360,000 active; Bromodomain adjacent to zinc finger domain protein 2B (Homo sapiens), Q9UIF8; Potency, µM (titrated, usually from 114 µM), without a hit: at the top dose activity change, negative = inhibition, hits mostly inhibitors; AID 504333, 2011; AlphaScreen BAZ2B-H3K14Ac peptide displacement; further: potency means the concentration at half of the fitted maximal effect; on the % scale 0 is the no-effect control and ±100 the full control effect; nearly all actives have a fitted effect of over 60% in size
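BAZ2B (50 nM) with biotin-H3(5-23)K14Ac peptide (50 nM) in PBS pH 7.4, 0.01% Tween-20, preformed 30 min, then compound 30 min at room temperature; top concentration 110uM. AlphaScreen streptavidin donor/nickel chelate acceptor beads (10 ug/mL final), 20 min dark, signal read.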
HP1b chromo inh: HTS for Inhibitors of HP1-beta Chromodomain Interactions with Methylated Histone Tails | Chromobox protein homolog 1 (Homo sapiens), P83916 | AlphaScreen HP1-beta / biotin-H3K9me3 peptide binding | Potency, µM (titrated, usually from 114 µM), for inactives: top-dose activity change, negative = inhibition, usual class: inhibitors | 0.56% of 390,000 active | AID 540317, 2011; further: potency means the concentration at half of the fitted maximal effect; nearly all actives have a fitted effect of over 70% in size
Target sequence (P83916 whole entry, looked up): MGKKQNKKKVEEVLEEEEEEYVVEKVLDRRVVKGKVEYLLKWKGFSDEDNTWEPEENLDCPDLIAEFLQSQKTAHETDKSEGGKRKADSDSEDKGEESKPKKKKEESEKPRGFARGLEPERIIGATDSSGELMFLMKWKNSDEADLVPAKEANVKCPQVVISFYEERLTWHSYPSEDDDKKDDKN
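AlphaScreen: HP1-beta (50 nM) preformed 30 min with biotin-H3(1-18)K9me3 peptide (50 nM) in PBS pH 7.4, 0.01% Tween-20. Compound added for 30 min at RT, then streptavidin donor/nickel chelate acceptor beads (10 ug/mL) for 30 min.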
JMJD2A Tudor: qHTS Assay for Inhibitors of JMJD2A-Tudor Domain; AlphaScreen JMJD2A-Tudor / H3K4me3 peptide binding; Potency, µM (titrated, usually from 114 µM), for inactives: at the top dose activity change, negative = inhibition, most hits filed as inhibitors; 4.4% of 390,000 active; further: potency means the concentration at half of the fitted maximal effect; on the % scale 0 is the no-effect control and ±100 the full control effect; nearly all actives have a fitted effect of over 50% in size
PLK1 PBD inh: qHTS for Inhibitors of PLK1-PDB (polo-like kinase 1 - polo-box domain): Primary Screen. Serine/threonine-protein kinase PLK1 (Homo sapiens), P53350. Plk1 PBD binding of FITC phosphopeptide, fluorescence polarization. Potency, µM, for inactives: max response, negative = inhibition, actives largely listed as inhibitors. 2.8% of 360,000 active. AID 720504, 2013; further: potency means the concentration at half of the fitted maximal effect; series mostly up to about 57 µM; on the % scale 0 is the no-effect control and ±100 the full control effect; nearly all actives have a fitted effect of over 65% in size
An asterisk follows results filed as active; ? = inconclusive; . = no result given; ! = not active in a repeat; [ ] = another dose, or the depositor's remark. Unless noted, the call rests on the fitted dose curve; in most records, active means well fitted curve in the direction sought with a large enough effect; inconclusive means small, poorly fitted or top-dose-only effect, or another doubt; inactive means no such curve, though single readings can be large; an effect the other way counts as inactive or inconclusive.

SMILES | G9a inh | PI5P4Ka inh | BAZ2B block | HP1b chromo inh | JMJD2A Tudor | PLK1 PBD inh
O=C(N/N=C/c1c[nH]c2ccccc12)c1cc(-c2cccc3ccccc23)n[nH]1 | -21.1% | -56.0* | -35.2% | 11.6% | ? | -7.7%
CCOc1cc(N2CCOCC2)c(OCC)cc1NC(=O)COc1cccc(CC)c1 | ? | 3.4 | ? | -2.3% | ? | -0.3%
CCn1c(SCC(=O)Nc2nccs2)nnc1C1CC1 | . | 4.4 | 4.7% | 28.9% | -15.1% | -3.9%
COC(=O)c1ccc(C)c(NC(=O)CCc2ccc(OC)c(OC)c2)c1 | 50.1µM* | -5.1 | -4.9% | 16.9% | -21.2% | 2.5%
COc1cc(Cl)c(CN2CCC(CCC(=O)NC3CC3)CC2)cc1OC | . | 2.1 | -9.1% | 50.3% | -7.1% | -2.5%
Cn1nc(-c2ccccc2F)c2cc(C(=O)NCc3ccc(Cl)cc3)sc21 | -40.1%[59 µM] | . | -0.8% | 32.2% | -10.9% | .
O=C(O)Cn1nc(-c2ccc(F)cc2)oc1=O | -10.4%[2.33 µM] | -16.8 | -3.2% | ? | ? | 23.8µM*
CCN(CC)S(=O)(=O)c1ccc(C(=O)NCc2ccc3c(c2)OCO3)cc1 | -6.9% | -3.1 | -11.4% | -6.2% | -28.5% | 21.2µM*
COc1ccccc1NC(=O)COC(=O)/C=C/c1ccc(OC)c(OC)c1 | . | -2.2 | . | 26.1% | -3.0% | 1.9%
CCC1c2ccc(C)n2CCN1C(=O)Nc1cc(Cl)ccc1OC (stereo not drawn) | -0.9%[59 µM] | 3.0 | -8.0% | 4.5% | ? | -12.2%
O=C(O)C1C2C=CC(C3CC23)C1C(=O)N1CCc2ccccc21 (stereo not drawn) | 79.4µM* | . | -5.5% | -28.0% | 20µM* | -24.3%
O=C(O)c1ccc(CN(Cc2ccccc2)S(=O)(=O)c2ccc(Cl)cc2)cc1 | -7.7% | 0.5 | -1.7% | -4.8% | ? | 23.8µM*
CCOC(=O)c1ccc(NC(=O)c2cccc3c(=O)c4c([nH]c23)CCCC4)cc1 | ? | . | 2.0% | 29.2% | -14.2% | .
Cc1ccc(S(=O)(=O)NC(Cc2ccccc2)C(=O)O)cc1 (stereo not drawn) | -31.2% | 5.5 | -5.4% | 36.9% | 5.2%[57.1 µM] | -11.7%
Fc1ccc(OCCCCN2CCOCC2)cc1 | -5.5%[59 µM] | -4.2 | -11.3% | 23.4% | -4.5% | 2.3%
O=C(Cn1c(-c2ccccc2)noc1=O)Nc1ccc(N2CCCCCC2)cc1 | ? | . | 22.4µM* | ? | 22.4µM* | -0.9%
N#C/C(=C/c1ccc(-c2ccc(S(N)(=O)=O)cc2)o1)c1nc2ccccc2s1 | -7.2%[59 µM] | -53.3* | 4.6% | 2.8% | -32.5% | 53.7%
COc1ccc(S(=O)(=O)N2CCN(CC(=O)NC3CC3)CC2)cc1 | 7.7% | -5.0 | -15.9% | 25.3% | -5.1% | -3.4%
CCOC(=O)c1c(=O)n(O)c2ccc(C)cc2[n+]1[O-] | 50.1µM* | -3.8 | ? | -0.6% | 89.1µM* | -3.2%
COc1ccc(CNC(=O)C[C@H]2C[C@H](C(=O)N3CCCCC3)[C@@]3(C)c4[nH]c5cc(-c6ccco6)ccc5c4CCN3C2=O)cc1OC | . | -29.4 | . | ? | 56.2µM* | -13.0%
CC1S/C(=N/N=C/c2ccco2)N(Cc2ccc(F)cc2)C1=O (stereo not drawn) | 50.1µM* | -20.2 | ? | 15.5% | -16.6% | -18.2%
CCOc1ccccc1NC1(c2ccccc2)C(=O)c2ccccc2C1=O | 11.2µM* | . | ? | ? | 11.2µM* | .
CCOC(=O)c1nn(-c2ccc(C)c(C)c2)c(=O)c2c(N)scc12 | 2µM* | 1.2 | 56.2µM* | -28.8% | 22.4µM* | 16.8µM*
CC(=O)c1cccc(N2C(=NC(=O)COc3ccccc3)SC3CS(=O)(=O)CC32)c1 (stereo not drawn) | 12.8% | -23.4 | -19.3% | 17.8% | ? | 23.8µM*
O=C1CNC(=O)/C(=C/c2ccco2)N1 | -42.9% | 0.7 | -21.5% | 0.5% | 11.5% | -13.7%
SMILES | G9a inh | PI5P4Ka inh | BAZ2B block | HP1b chromo inh | JMJD2A Tudor | PLK1 PBD inh
ClC(Cl)(Cl)C1=NCc2nnn(Cc3ccccc3)c2N1 | . | -12.7 | . | . | . | -6.5%
O=C(Oc1ccc2c(=O)c(Cl)coc2c1)c1ccncc1 | 35.5µM* | -12.8 | ? | 40.4% | -1.6%[57.1 µM] | ?
O=C(O)c1cc(Cl)ccc1-c1ccc(/C=C/c2cc(C(F)(F)F)[nH]c(=O)n2)o1 | ? | -53.1* | -25.0% | -2.6% | -12.0% | 40.2%
COc1ccc(S(=O)(=O)N2CCN(Cc3nc4ccc(C)cc4o3)CC2)cc1OC | 0.8%[59 µM] | . | -8.7% | 1.2% | -20.2% | .
COc1ccc(Cc2nnc(NS(=O)(=O)c3ccc(Cl)cc3)s2)cc1OC | 31.6µM* | -7.5 | ? | -7.6% | -17.5% | 29.9µM*
CCCC1NC(=O)c2cccnc2-n2c1nc1ccc(Cl)cc1c2=O (stereo not drawn) | . | 4.3 | . | . | . | -3.5%
COc1ccc(-c2nc3ccc(C)cn3c2Nc2ccc3c(c2)OCO3)cc1 | ? | . | . | 7.9% | -17.7% | .
CN(C)CCCNC(=O)C[C@H]1C[C@H](C(=O)N2CCCCC2)[C@@]2(C)c3[nH]c4ccc(Cl)cc4c3CCN2C1=O | . | 9.3 | . | 26.7% | -8.9% | -0.5%
Cc1ccccc1NC(=O)CN1CCN(C)CC1 | 10µM* | 1.5 | 28.2µM* | 28.2µM* | 3.16µM* | 3.6%
CCOc1ccc(NC(=O)Cn2nc(C(N)=O)c3ccccc3c2=O)cc1S(=O)(=O)N1CCCC1 | -109.6%[12.7 µM] | -10.4 | -33.7% | 18.7% | -13.8% | -0.8%
CCOc1ccc(CN(C)Cc2cc(=O)oc3cc(C)c(Cl)cc23)cc1 | -1.7% | -0.9 | 19.7% | 32.8% | 23.5% | -20.2%
CCn1c(-c2csc3c2CCC(C)C3)n[nH]c1=S (stereo not drawn) | 6.31µM* | 2.2 | -30.4% | -10.3% | 35.5µM* | -3.9%
CCOc1ccc2ncc(S(=O)(=O)c3ccccc3)c(N3CCN(c4ccc(OC)cc4)CC3)c2c1 | ? | 0.8 | 10µM* | ? | ? | -6.9%
CCc1cc2cc3c(cc2nc1SCC(=O)N1CCN(C(=O)c2ccco2)CC1)OCO3 | -19.5% | -4.9 | -4.6% | 3.0% | ? | -15.4%
COc1ccc(OCCNC2CCCC2)cc1 | 10µM* | 0.3 | ? | 15.1% | 79.4µM* | 0.6%
Cc1ccc(Nc2c(-c3ccc(C)cc3)nc3c(C)cccn23)cc1 | 11.2µM* | . | . | ? | ? | .
CC1(c2ccccc2)CC(C)(C)N2C(=O)/C(=C3\SC(=S)NC3=O)c3cccc1c32 (stereo not drawn) | ? | -25.2 | ? | 14.1µM* | 28.2µM* | 23.8µM*
CC1(c2ccccc2)CC(C)(C)N2C(=O)C3(C(C#N)=C(N)Oc4cc(O)ccc43)c3cccc1c32 (stereo not drawn) | -15.2%[59 µM] | . | -37.6% | ? | ? | -0.5%
O=[N+]([O-])c1cccc2c(Cl)ccnc12 | . | 0.7 | -38.7% | 25.8% | -0.4% | -22.5%
CC1(C)Cc2c(sc(NC(=O)/C=C/C(=O)O)c2C#N)CO1 | . | ? | -9.1% | 39.8% | -7.7% | -4.2%
CS(=O)(=O)Nc1ccccc1C(=O)NCc1ccco1 | 12.6µM* | -3.0 | -1.8% | 47.6% | -2.2% | 0.4%
